# VP16 counter = counter-screen for ROR gamma inhibitors: Gal4-VP16 reporter | Drosophila S2 Gal4-VP16 UAS-luciferase, luminescence, 20 h | Potency, µM (top dose mostly 53.6 µM), for inactives: top-dose activity, negative = inhibition, actives largely listed as inhibitors | 310,000 tested, 3.5% active | AID 2546;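 also: Gal4-VP16 expression switched on by copper sulfate through the metallothionein promoter; potency is read from the fitted curve at half-maximal effect; nearly all actives have a fitted effect of over 50% in size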
# LDHA inh = LDHA (human) enzyme inhibition; P00338; purified LDHA, NADH/diaphorase-resazurin fluorescence; stronger effect = lower value; activity change, % (values are at about 110 or 230 µM); 480,000 tested, 0.15% active; AID 1347041; in the data active = activity change below about -30%; inconclusive = mostly about -25% to -30%;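 also: plate controls were DMSO wells for no effect and wells without enzyme for full effect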
#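 Enzyme activity of human lactate dehydrogenase 5 (2 nM; 0.06 mM NADH, 0.2 mM pyruvate, 5 min, RT) is measured via a resazurin/diaphorase fluorescence readout of residual NADH.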
# IL-1B inflam inh = inflammasome signaling inhibition, IL-1 beta readout. activity change, % at 57.5 µM. AID 743279. THP-1 LPS/ATP IL-1B secretion, AlphaLISA, 16 h; stronger effect = lower value. 360,000 tested, 4.7% active; in the data active = activity change below about -50%; inconclusive = mostly about -30% to -49%
#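 Secreted IL-1B measured by AlphaLISA bead assay after 16 h compound exposure of THP-1 cells; compounds (final up to 57.5 uM) added 1 h before LPS (250 ng/mL) and ATP (1.25 mM) stimulation; lower signal means less secretion.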
# TDP1 cell noCPT = qHTS for Inhibitors of human tyrosyl-DNA phosphodiesterase 1 (TDP1): qHTS in cells in absence of CPT | 420,000 tested, 15% active | Potency, µM (series often up to 46.2 µM), without a hit: at the highest dose activity change, negative = growth inhibition, actives largely listed as inhibitors | DT40 Tdp1-/- hTDP1 cells, no CPT, ATP luminescence, 48 h; also: potency is read from the fitted curve at half-maximal effect; nearly all actives have a fitted effect of over 55% in size
#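 Stably hTDP1-transfected Tdp1-null chicken DT40 cells were treated with library compounds minus camptothecin and grown for at least 48 hr at 37 °C, after which cellular ATP was quantified by luminescence.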
# RORg inh = ROR gamma (mouse) transcription inhibition; AID 2551; Potency, µM (highest dose often 53.6 µM), for the others: at the top dose activity change, negative = inhibition, hits mostly inhibitors; 310,000 tested, 5.4% active; P51450; Drosophila S2 Gal4-RORgamma UAS-luciferase reporter, 20 h; also: potency is read from the fitted curve at half-maximal effect; nearly all actives have a fitted effect of over 60% in size
# Target sequence (P51450 whole entry, looked up, the tested form may be a part): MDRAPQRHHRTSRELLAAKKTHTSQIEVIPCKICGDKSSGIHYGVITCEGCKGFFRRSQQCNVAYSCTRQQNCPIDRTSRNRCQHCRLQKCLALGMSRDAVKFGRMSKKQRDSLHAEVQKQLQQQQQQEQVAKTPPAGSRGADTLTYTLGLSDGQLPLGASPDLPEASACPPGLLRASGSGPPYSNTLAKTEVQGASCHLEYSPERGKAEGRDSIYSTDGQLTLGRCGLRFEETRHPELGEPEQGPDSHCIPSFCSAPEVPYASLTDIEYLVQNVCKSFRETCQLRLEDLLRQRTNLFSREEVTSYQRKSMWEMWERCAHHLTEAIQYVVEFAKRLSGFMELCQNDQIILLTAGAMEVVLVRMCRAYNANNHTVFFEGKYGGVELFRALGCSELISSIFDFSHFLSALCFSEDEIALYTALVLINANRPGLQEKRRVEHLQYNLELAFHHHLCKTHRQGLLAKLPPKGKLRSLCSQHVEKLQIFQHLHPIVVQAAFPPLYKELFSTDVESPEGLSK
#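 A Gal4/UAS one-hybrid system in insect cells: metallothionein-promoter Gal4–ROR gamma fusion plus Photinus luciferase reporter. Copper sulfate 700 uM final, 20 hr ambient incubation, luminescent detection after 10 min with reagent.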
# DT40 TDP1 CPT = DT40-hTDP1 cell growth loss with CPT; 420,000 tested, 12% active; AID 686979; chicken DT40 Tdp1-/-;hTDP1 cells + 20 nM CPT, ATP luminescence, 48 h; Potency, µM (top dose mostly 46.2 µM), for inactives: at the top dose activity change, negative = growth inhibition, most hits filed as inhibitors; also: potency is read from the fitted curve at half-maximal effect; nearly all actives have a fitted effect of over 55% in size
#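 Cell growth measured by CellTiter-Glo luminescence after a minimum 48 h, 37 C compound exposure with 20 nM CPT in Tdp1-knockout DT40 cells stably expressing hTDP1, seeded 400/well; qHTS titration format.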
# * marks the source's active call; other numbers are inactive results; ? = inconclusive; / = not tested or not shown. Most compounds without a hit are left out; they make up all but 18% or so of the library. Unless noted, calls follow the shape of the dose curve; as a rule, active = well fitted curve in the direction sought with a large enough effect; inconclusive = small, poorly fitted or top-dose-only effect, or another doubt; inactive = no such curve, though single readings can be large; an effect the other way counts as inactive or inconclusive. Unless noted, % is scaled to controls: 0 for no effect and ±100 for the full control effect.
SMILES,VP16 counter,LDHA inh,IL-1B inflam inh,TDP1 cell noCPT,RORg inh,DT40 TDP1 CPT
Cc1cnc(C)c(Nc2nc(C(N)c3ccccc3)cs2)n1 (stereo unspecified),/,9.2,0.0,?,/,?
CN(CC(=O)Nc1ccc(Cl)cc1C(F)(F)F)C1CCCc2ccccc21 (stereo unspecified),/,12.9,/,/,/,/
C/C(CC(C)C)=N\NC(=O)c1cccc(C)c1,/,0.4,/,/,/,/
Cn1cnc2cc(NCc3ccccc3Cl)ccc21,-0.9%,17.0,10.1,-16.5%,2.9%,-18.2%
Cc1c(CN(C)C)c2c(n1Cc1ccccc1)C(=O)c1ccccc1-2,5.2%,-1.0,-62.7*,?,-30.8%,?
COc1ccc2[nH]c3c(c2c1)CCN1C(=O)C(CC(=O)NC/C=C(\C)CCC=C(C)C)C[C@H](C(=O)N2CCOCC2)[C@@]31CCC1CCCC1 (stereo partly specified),/,-4.7,11.7,20.6µM*,/,14.6µM*
COc1ccc(OC)c(C(=O)c2oc3cc(NC(=O)C4CC4)ccc3c2C)c1,/,-19.1,/,/,/,/
CCCCCn1nc(C(=O)OCC(=O)NC(C)c2ccccc2)c2ccccc2c1=O (stereo unspecified),/,1.5,/,/,/,/
CCOC(=O)c1c(S(=O)(=O)Nc2ccc(OC)c(Cl)c2)c(C)n(C)c1C,/,-8.2,/,/,/,/
Cc1ccc(C=Nc2ccc(-c3ccc(N=Cc4ccc(C)s4)cc3)cc2)s1,/,-3.9,/,/,/,/
CCOc1cc(/C=C2/NC(=O)NC2=O)cc(Br)c1OCC(=O)O,/,4.3,/,/,/,/
Cc1c(C(=O)NCc2ccc3c(c2)OCCO3)sc(=O)n1Cc1ccc(S(=O)(=O)N(C)C)cc1,/,-3.6,-14.2,14.6µM*,/,18.4µM*
COc1cc(-c2noc(-c3cc(C)[nH]n3)n2)cc(OC)c1OC,/,-1.9,/,?,/,-20.4%
CN(C)CCCNC(=O)c1ccc(-c2nc(-c3ccc(Cl)cc3)cs2)cc1,?,1.1,-97.1*,20.6µM*,-83.8%,16.4µM*
CCN1C[C@@H]2[C@@H]3C(=O)N(C)C(=O)[C@@H]3[C@](Cc3ccccc3)(C(=O)OC)N2C1=NC1CCCCC1,/,-2.2,11.8,20.6µM*,/,?
Cc1ccc2c(=O)n3c(nc2c1)C(Cc1ccccc1)NC(=O)c1cc2ccccc2cc1-3 (stereo unspecified),/,0.5,-8.5,?,/,?
CCCc1cc(NCCCN(C)C)n2c(nc3ccccc32)c1C#N,4.2%,-7.7,-4.8,?,-10.2%,-5.2%
COc1cc(C(=O)NC2CCCc3c2cnn3-c2ccccc2F)cc(OC)c1OC (stereo unspecified),5.01µM*,-3.7,-21.4,2.91µM*,-36.3%,10.3µM*
NC[C@@H]1O[C@H](c2ccccc2)Cc2c1ccc(O)c2O,25.1µM*,/,/,9.44µM*,28.2µM*,6.68µM*
CC(=O)c1cccc(NC(=S)NC(=O)c2ccc(C)cc2Cl)c1,12.6µM*,-11.4,14.0,0.2%,11.2µM*,-7.7%
c1nc(NC2CCCCC2)c2[nH]cnc2n1,0.8%,0.0,-1.8,12.0%,?,-6.1%
Cc1ccc(Cl)cc1NC(=O)c1nc2ccccc2nc1N1CCN(C)CC1,/,8.9,/,/,/,/
Cc1ccc(OCC(=O)NNc2c3ccccc3nc3ccccc23)cc1,12.6µM*,-12.2,-15.0,16.4µM*,10µM*,?
CCn1nc(C(=O)Nc2nc3ccccc3n2CC)c2ccccc2c1=O,/,0.3,/,/,/,/
CCOC(=O)c1c(C)oc2nc(C)nc(N3CCN(c4cc(Cl)ccc4C)CC3)c12,/,-4.0,/,20.6µM*,/,4.61µM*
CC(C)(C)c1cnnn1-c1ccc(C=O)cc1,-10.4%,-6.3,12.9,-6.1%,-16.4%,-20.3%
CCCCCn1c(=O)[nH]c2cc(C(=O)N3CCN(c4ccc(OC)cc4)CC3)ccc2c1=O,/,-3.0,/,18.4µM*,/,9.2µM*
CCOc1ccc2nc(N/C(N)=N/S(=O)(=O)c3ccc(C)cc3)nc(C)c2c1,/,-1.2,-20.6,?,/,?
CCCCCCn1nc(C(=O)OCC(=O)c2cc(C)n(C)c2C)c2ccccc2c1=O,/,10.3,/,/,/,/
COc1cccc(/C=N/Nc2nc(N3CCCC3)nc(N3CCCC3)n2)c1O,?,3.4,-100.3*,20.6µM*,10µM*,?
